Bioassay records: PubChem BioAssay, National Center for Advancing Translational Sciences (NCATS)
VACV Venus inh: inhibitors of vaccinia virus (Venus reporter); Vaccinia virus Venus reporter expression, fluorescence; Potency, µM (series often up to 36.5 µM), inactives show top-dose activity change, negative = inhibition, actives largely listed as inhibitors; hit rate 0.46% among 330,000; calls by dose curve; tested in A549 cells; also: nearly all actives have a fitted effect of over 30% in size
HCV inhibitor: HCV inhibition; Huh7.5.1 HCVcc-Cre infection, luciferase reporter, 44 h; hit rate 3.4% among 340,000; Potency, µM (series often up to 41.8 µM), inactives show top-dose activity change, negative = inhibition, hits mostly inhibitors; active = well fitted inhibition curve with a large enough effect; inconclusive = small, poorly fitted or top-dose-only effect, or another doubt; inactive = no such curve, though single readings can be large or run the other way
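After 44 h co-culture of compound, cells and HCVcc-Cre (~0.5 moi), substrate is added for 15 min at room temperature and luciferase measured over 15 sec. Cells were seeded at 1,000/well and pre-cultured 4 h.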
Vaccinia mCherry: vaccinia inhibition (mCherry reporter); Vaccinia virus mCherry reporter infection, fluorescence; Potency, µM (top dose mostly 36.5 µM), for the others: at the top dose activity change, negative = inhibition, usual class: inhibitors; hit rate 0.63% among 310,000; AID 720579; calls by dose curve; tested in A549 cells; also: nearly all actives have a fitted effect of over 35% in size
FMDV antiviral: foot and mouth disease virus antiviral activity; FMDV antiviral cell-based qHTS; Potency, µM (highest dose often 57.9 µM), inactives show at the highest dose activity change, negative = inhibition, actives largely listed as inhibitors; hit rate 1.2% among 410,000; calls by dose curve; tested in HEK293T cells; also: read-out not given here; nearly all actives have a fitted effect of over 45% in size
LASV entry inh: Lassa virus entry inhibition. Lassa virus pseudotype entry inhibition, cell reporter. Potency, µM (top dose mostly 37.9 µM), for the others: at the top dose activity change, negative = inhibition, hits mostly inhibitors. hit rate 1.2% among 300,000. AID 540256; calls by dose curve; tested in HEK293 cells; also: nearly all actives have a fitted effect of over 50% in size
MARV entry inh: blocks Marburg virus binding to or entry into cells; Marburg virus pseudotyped entry inhibition, cell reporter; Potency, µM (highest dose often 37.8 µM), for inactives: top-dose activity change, negative = inhibition, usual class: inhibitors; hit rate 1.8% among 300,000; calls by dose curve; tested in HEK293 cells
An asterisk follows results filed as active; i = inactive; ? = inconclusive; . = no result shown; [ ] = dose if it differs, or a comment. This is a sample that favours compounds with a hit; in the whole collection about 5.3% have one here. % is scaled to controls: 0 for no effect and ±100 for the full control effect; potency is read from the fitted curve at half-maximal effect.

SMILES	VACV Venus inh	HCV inhibitor	Vaccinia mCherry	FMDV antiviral	LASV entry inh	MARV entry inh
COc1cc(CNC23CC4CC(CC(C4)C2)C3)ccc1OCc1ccccc1	-7%	-27%	i	-8%	20%[46.1 µM]	5µM*
Cc1ccc(S(=O)(=O)N(C)Cc2ccc(C(=O)N/N=C/c3ccc(OC(F)F)cc3OC(F)F)cc2)cc1	-23%	?	-13%	6.3µM*	?	?
C[C@@H]1CN(C2CCN(S(=O)(=O)Cc3ccccc3)CC2)C[C@H](C)O1	.	.	.	.	.	0%
C=CCNC1=C(Cl)C(=O)c2ccccc2C1=O	13µM*	?	?	-14%	?	?
COCC1CCCN(C(=O)c2cc(COc3ccc4ncccc4c3)on2)C1 (centres undefined)	-15%	1µM*	-7%	?	?	?
O=C1C(c2ccc(F)cc2)N(CCc2ccccc2)C(=O)CN1C1CCCCCC1 (centres undefined)	-6%	.	-11%	9%	?	.
O=C(Nc1cccc(S(=O)(=O)c2cccc(NC(=O)C3CC3)c2)c1)C1CC1	?	5.6µM*	-14%	.	21µM*	?
Cc1ccc(N(CC2=NCCN2)c2cccc(O)c2)cc1	-14%	?	-1%	-24%	?	23µM*
O=C(Oc1ccccc1)N1CCC2(CC1)CCN(c1ccccn1)CC2	.	.	.	-30%	.	.
OCCN1CCN(Cc2cc(Cl)c3cccnc3c2O)CC1	.	?	.	-10%	?	?
Cc1cc(C)cc(OCCCn2c(-c3ccc(Cl)cc3)nc3ccccc3c2=O)c1	9%	.	4%	3%	?	5%[46.1 µM]
COc1cc(Cl)c(C)cc1NC(=O)CN(C)Cc1cccc(OC)c1OC	.	10µM*	.	0%	.	.
Cc1ccc2c(c1)/C(=N/OS(=O)(=O)c1ccccc1)CCS2	.	-1%	.	-3%	14%	5%
C/C(=N/NC(=O)c1cccs1)c1ccc(NC(=O)COc2ccc(Cl)cc2Cl)cc1	-13%	-6%	i	4%	13µM*	?
CC(=O)c1cn(CCOc2cc(C)ccc2C)c2ccccc12	-7%	1.8µM*	-13%	?	-17%[46.1 µM]	1.6µM*
COc1cccc(NC(=S)NCCC(c2ccccc2)c2ccccc2)c1	?	?	.	4%	?	?
CC1=C(C(=O)N(C)C)CC(CC(=O)NC2CC2)C(=O)N1Cc1ccccc1 (centres undefined)	-6%	.	i	-25%	.	.
CCOC(=O)c1c(C)[nH]c(C(=O)N/N=C/c2ccc(OC)c(OC)c2)c1C	.	?	.	4%	.	.
Cc1ccccc1-n1ncc2c([N+](=O)[O-])cc([N+](=O)[O-])cc21	-7%	7.9µM*	-4%[1.46 µM]	-18%	?	-34%
C=C(C)COc1ccc(-c2[nH]ncc2-c2ccc(OC)c(OC)c2)c(O)c1	10µM*	2µM*	.	?	1.3µM*	1.6µM*
O=C(Nc1ccc(Cl)cc1)O/N=C(\c1ccccc1)c1ccccn1	-4%	-7%	i	.	18%	10%
Cc1cc(C)c(/C=N/NC(=O)c2nnn(-c3nonc3N)c2CN2CCC(C)CC2)c(C)c1	-16%	?	-29%	12%	?	?
COCc1c(C(=O)OCc2nc(N)nc(Nc3ccccc3C)n2)oc2ccccc12	.	?	.	-5%	?	23µM*
Cc1coc2cc3oc(=O)c4c(c3cc12)CCC4	.	20%	.	.	.	4%
CCOCCCn1c(=N)c(C(=O)NCC2CCCO2)cc2c(=O)n3cccc(C)c3nc21 (centres undefined)	10%	.	11%	-22%	7%[46.1 µM]	?
SMILES	VACV Venus inh	HCV inhibitor	Vaccinia mCherry	FMDV antiviral	LASV entry inh	MARV entry inh
CCN(CC)c1ccc(NC(=O)CCS(=O)(=O)c2ccc3c(c2)oc(=O)n3C)c(C)c1	2%	.	-9%	-5%	15%[46.1 µM]	.
Cc1cccc(C(=O)N[C@H](C(=O)Nc2ncc(C)s2)C(C)C)c1	?	?	13µM*	40%	.	5%[46.1 µM]
CCCCN(CC)CCNC(=O)c1cc2c(=O)[nH]c3ccc(C)cc3c2s1	?	?	-21%	-27%	?	5µM*
CN(C)c1ccc(N=Nc2ccccc2C(=O)OCC(=O)NCC2CCCCC2)cc1	-29%	10%	-10%	-12%	-12%	?
C[C@]12c3[nH]c4ccc(Cl)cc4c3CCN1C(=O)[C@@H](CC(=O)NCc1cccc(C(F)(F)F)c1)C[C@@H]2C(=O)N1CCCCC1	?	25µM*	?	?	.	.
COc1cc2c(cc1NC(=O)c1cccc(F)c1)CCCC2	-21%	?	-2%	-7%	-2%	20%
COc1cc(NC(=O)c2cccc3c2C(=O)N(C2CCCCC2)C3)cc(OC)c1	-5%	.	-11%	-20%	?	9%[46.1 µM]
COc1ccccc1CN(C)CC(=O)Nc1cccc2ccccc12	-10%	-1%	?	-18%	?	?
O=C(/C=C/Nc1ccccc1)c1ccccc1	-7%	4%	.	-30%	?	?
Cc1cccc(C)c1OCc1nc2ccccc2c(=O)n1/N=C/c1c[nH]c2ccccc12	?	?	?	?	2.5µM*	?
O=C(Nc1ccc(N2CCCCC2)cc1)c1ccc(F)cc1	-5%	?	-13%	-17%	?	11µM*
CCCCOc1ccc(C(=O)NCC(=O)NCCOc2ccccc2OC)cc1	.	13µM*	.	-12%	.	.
COc1ccc(-c2cn3cc(C)ccc3n2)cc1OC	.	?	.	-36%	?	?
Cc1ccnc2ccc(Br)cc12	-3%	.	-10%	.	.	.
O=C(Nc1ccc(F)c(F)c1)c1cnn2c1NC(=C1CC1)C=C2C(F)F	-17%	.	i	.	.	.
O=C(COc1ccc2ccccc2c1)Nc1ccc(O)c(-c2nc3ccccc3o2)c1	-18%	.	0%	.	.	.
O=C(Cc1ccc(S(=O)(=O)N2CCOCC2)s1)Nc1cc(C(F)(F)F)cc(C(F)(F)F)c1	.	11µM*	.	0%	.	.
CCN(CC)c1ccc(/C=N/NC(=S)NCc2ccco2)cc1	-22%	?	?	?	2.1µM*	?
CC(C)C[C@H](N)c1nnc(S(=O)(=O)Cc2ccc(F)cc2)o1	-10%	8%	.	22µM*	?	?
C=CCc1cccc(CNc2cnc3ccccc3c2)c1O	.	7.9µM*	.	-4%	.	.
